According to the supplement of paper PMC8183993:
Where “and” joins values, the source holds several entries; their conditions need not be identical. Equal entries are not always repeated. Structures can show the parent of a compound that is named as a salt. ± gives the standard deviation of the averaged measurements. The full ranking holds about 3,100 compounds; the median of “mean cytoplasmic OPP incorporation (global translation) relative to DMSO” is about 100, and the lowest 2% start at about 56. This is one part of a sample in which the lowest values are shown more often than they occur.

Test system: U2OS
Experiment: mean cytoplasmic OPP incorporation (global translation) relative to DMSO (% of DMSO); higher = more protein synthesis
Conditions: 10 µM; 24 h
Description: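 Primary image-based screen in U2OS cells: compounds at 10 uM for 24 h, then a 1 h o-propargyl-puromycin (OPP) pulse, click labelling, and high-throughput microscopy. Mean cytoplasmic OPP intensity and nuclei count were normalised to DMSO wells within each plate (DMSO = 100) and averaged over triplicate plates.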

Going from O=C(O)Cc1nn(Cc2ccc(Br)cc2F)c(=O)c2ccccc12 [Statil] to CSc1ccc(/C=C2/C(C)=C(CC(=O)O)c3cc(F)ccc32)cc1 [Sulindac Sulfide], the “mean cytoplasmic OPP incorporation” value rises from 98.2 to 104.

Compared with COc1ccc(C(=O)NCc2cccnc2)cc1C(=O)NCc1cccnc1 [Picotamide monohydrate], Nc1ccccc1NC(=O)c1ccc(CNC(=O)OCc2cccnc2)cc1 [Entinostat (MS-275, SNDX-275)] is lower in “mean cytoplasmic OPP incorporation” value: 98.8 for the first, 23.5 for the second.

First: Nc1ccccc1NC(=O)c1ccc(CNc2nccc(-c3cccnc3)n2)cc1 [Mocetinostat (MGCD0103)]
Second: Cc1ccc(NC(=O)c2ccc(CN3CCN(C)CC3)cc2)cc1Nc1nccc(-c2cccnc2)n1 [Imatinib mesylate]
The “mean cytoplasmic OPP incorporation” value of the first is lower: 35.5 for the first, 121 ± 11 for the second.

First: Cc1ccc(NC(=O)c2ccc(CN3CCN(C)CC3)cc2)cc1Nc1nccc(-c2cccnc2)n1 [Imatinib (STI571)]
Second: Cc1cc(NC(=O)c2cccc(NC(=O)/C=C/CN(C)C)c2)ccc1Nc1nccc(-c2cccnc2)n1
The “mean cytoplasmic OPP incorporation” value of the first is higher: 124 for the first, 96.1 for the second.

First: CC(=O)Nc1ccc(C(=O)Nc2ccccc2N)cc1
Second: NS(=O)(=O)c1ccc(NC(=O)Nc2ccc(F)cc2)cc1
The “mean cytoplasmic OPP incorporation” value of the first is lower: 57.3 ± 33 for the first, 98.7 for the second.

First: Cc1ccc(NC(=O)c2ccc(CN3CCN(C)CC3)cc2)cc1Nc1nccc(-c2cccnc2)n1 [Imatinib]
Second: Cc1ccc(NC(=O)C(C)C)cc1C1CCN(Cc2ccc(Oc3ccc(F)c(F)c3)cc2)CC1
The “mean cytoplasmic OPP incorporation” value of the first is higher: 120 for the first, 108 for the second.

Going from Cc1ccc(NC(=O)c2ccc(CN3CCN(C)CC3)cc2)cc1Nc1nccc(-c2cccnc2)n1 [Imatinib Mesylate] to O=C(Nc1ccccc1-c1cn2c(CN3CCNCC3)csc2n1)c1cnc2ccccc2n1, the “mean cytoplasmic OPP incorporation” value falls from 130 to 48.8.

First: O=c1nc2ccccc2c2n1CC(CN1CCN(c3ccccc3)CC1)N2 (stereo not drawn)
Second: O=S1(=O)c2cccc3cccc(c23)N1CCCN1CCN(c2ccc(F)cc2)CC1 [Fananserin]
The “mean cytoplasmic OPP incorporation” value of the first is lower: 101 for the first, 103 for the second.

Compared with O=C(O)c1ccccc1Nc1cccc2c1C(=O)c1cccc(Nc3ccccc3C(=O)O)c1C2=O, CC1(C)OC2=C(C(=O)c3ccccc3C2=O)[C@H](NCc2ccccc2)[C@@H]1O is lower in “mean cytoplasmic OPP incorporation” value: 113 for the first, 38.9 for the second.

First: O=C(Cc1ccccc1)Nc1nc2ccc(Cl)cc2c2nc(-c3ccco3)nn12
Second: O=c1[nH]c2cc(Cl)ccc2c(O)c1-c1cccc(Oc2ccccc2)c1
The “mean cytoplasmic OPP incorporation” value of the first is higher: 104 for the first, 103 for the second.

First: CC(C)CC(NC(=O)OCC1c2ccccc2-c2ccccc21)C(=O)O (stereo not drawn)
Second: CC(NC(=O)C(Cc1ccccc1)NC(=O)OCc1ccccc1)C(=O)CF (stereo not drawn)
The “mean cytoplasmic OPP incorporation” value of the first is higher: 109 for the first, 101 for the second.

First: Brc1ccc(C2CN3CCSC3=N2)cc1 [L-p-Bromotetramisole oxalate]
Second: CN1CCN(C(=O)c2nc3ccc(Cl)cc3[nH]2)CC1
The “mean cytoplasmic OPP incorporation” value of the first is higher: 94.5 for the first, 81.1 for the second.

Going from CCOC(=O)C=Cc1ccc(O)c(OC)c1 [Ferulic acid ethylester] to CCCCCCCCOC(=O)/C=C/c1ccc(O)c(O)c1 [n-Octyl caffeate], the “mean cytoplasmic OPP incorporation” value falls from 103 to 88.9.

First: COCC[n+]1c2c(n(Cc3cnccn3)c1C)C(=O)c1ccccc1C2=O
Second: O=C1NC(=O)c2c1c(-c1ccccc1)cc1[nH]c3ccc(O)cc3c21
The “mean cytoplasmic OPP incorporation” value of the first is lower: 35 for the first, 51.8 for the second.

First: CC(C)NCC(O)COc1ccccc1-n1cccc1 (stereo not drawn) [Isamoltane hemifumarate]
Second: O=C(O)Cc1ccc(OCCNC[C@H](O)c2ccccc2)cc1 [ZD 2079 hydrochloride]
The “mean cytoplasmic OPP incorporation” value of the first is lower: 94.6 for the first, 103 for the second.

Compared with Nc1c(O)cc(O)cc1C=Cc1ccc(O)cc1 [Aminoresveratrol sulfate], CCCOC(=O)c1cc(O)c(O)c(O)c1 [N-Propyl gallate] is higher in “mean cytoplasmic OPP incorporation” value: 100 for the first, 123 for the second.

First: CCC(=O)NC1CCc2cccc(OC)c2C1 (stereo not drawn)
Second: CC1(C)Oc2ccc(C#N)cc2[C@H](N2CCCC2=O)[C@H]1O [Cromakalim]
The “mean cytoplasmic OPP incorporation” value of the first is higher: 101 for the first, 98.1 for the second.

Going from CS(=O)(=O)N1CCN(Cc2cc3nc(-c4cccc5[nH]ncc45)nc(N4CCOCC4)c3s2)CC1 [Pictilisib (GDC-0941)] to Cc1c(CN2CCN(C(=O)[C@H](C)O)CC2)sc2c(N3CCOCC3)nc(-c3cnc(N)nc3)nc12 [Apitolisib (GDC-0980, RG7422)], the “mean cytoplasmic OPP incorporation” value falls from 73.8 to 50.7.

First: COc1ccc(-c2nc(N3CCOCC3)c3sc(CN(C)c4ncc(C(=O)NO)cn4)cc3n2)cn1
Second: COc1ccc(-c2ccc3ncc4c(c3c2)n(-c2ccc(N3CCNCC3)c(C(F)(F)F)c2)c(=O)n4C)cn1
The “mean cytoplasmic OPP incorporation” value of the first is higher: 86.6 for the first, 33.4 ± 16 for the second.

Compared with Cc1cc(Cc2cc(C)cc(C(C)(C)C)c2O)c(O)c(C(C)(C)C)c1, Cc1cc(C)c(S(=O)(=O)Nc2ccccc2C(F)(F)F)c(C)c1 is lower in “mean cytoplasmic OPP incorporation” value: 103 for the first, 97.3 for the second.

Going from CC1(C)S[C@@H]2[C@H](NC(=O)Cc3ccccc3)C(=O)N2[C@H]1C(=O)O [Benzylpenicillin sodium] to Cc1cc(C(=O)NNCc2ccccc2)no1 [Isocarboxazid], the “mean cytoplasmic OPP incorporation” value rises from 80.8 to 106.

CC1(C)S[C@@H]2[C@H](NC(=O)Cc3ccccc3)C(=O)N2[C@H]1C(=O)O [Benzathine benzylpenicillin] and CCCC[C@@H](C=O)NC(=O)[C@H](CC(C)C)NC(=O)OCc1ccccc1 [Calpeptin] are within error of each other in “mean cytoplasmic OPP incorporation” value: 104 for the first, 106 ± 7.2 for the second.

Compared with CC(C)Oc1ccc(-c2c[nH]cc2CN(C)CCN)cc1, CCN(CC)CCCC(C)Nc1c2ccc(Cl)cc2nc2ccc(OC)cc12 (stereo not drawn) [Quinacrine dihydrochloride dihydrate] is lower in “mean cytoplasmic OPP incorporation” value: 100 for the first, 29.5 for the second.

Compared with CC(CCCCC(=O)Nc1ccc(C(F)(F)F)cc1)NCCc1cnc[nH]1 (stereo not drawn) [HTMT dimaleate], CCN(CCO)CCCC(C)Nc1ccnc2cc(Cl)ccc12 (stereo not drawn) [Hydroxychloroquine sulfate] is higher in “mean cytoplasmic OPP incorporation” value: 100 for the first, 102 for the second.

Going from FC(F)(F)c1cc(COC2CCCNC2c2ccccc2)cc(C(F)(F)F)c1 [L-733,060 hydrochloride] to COc1ccc(CCN2CCN(CCCc3ccccc3)CC2)cc1OC, the “mean cytoplasmic OPP incorporation” value rises from 108 to 111.

Going from CCC(C)[C@H](NS(=O)(=O)c1cccc2ccccc12)C(=O)N[C@H](C=O)Cc1c[nH]c2ccccc12 (stereo partly drawn) to N#Cc1cc2c(OCC(O)CN3CCN(C(c4ccccc4)c4ccccc4)CC3)cccc2[nH]1 (stereo not drawn), the “mean cytoplasmic OPP incorporation” value rises from 102 to 107.

Going from COc1ccc2cc3[n+](cc2c1OC)CCc1cc2c(cc1-3)OCO2 [Berberine HCl] to C[n+]1cc2c3c(ccc2c2ccc4cc5c(cc4c21)OCO5)OCO3 [Sanguinarine chloride], the “mean cytoplasmic OPP incorporation” value falls from 106 to 42.4.

Going from CS(=O)(=O)CCNCc1nc(-c2ccc3ncnc(Nc4ccc(OCc5cccc(F)c5)c(Cl)c4)c3c2)cs1 to Nc1ccc(-c2ccc3ncc4ccc(=O)n(-c5cccc(C(F)(F)F)c5)c4c3c2)cn1 [Torin 2], the “mean cytoplasmic OPP incorporation” value falls from 102 to 67.6 ± 3.6.

Going from CCN(CCO)CCCC(C)Nc1ccnc2cc(Cl)ccc12 (stereo not drawn) [Hydroxychloroquine] to CCN(CC)CCCC(C)Nc1ccnc2cc(Cl)ccc12 (stereo not drawn) [Chloroquine], the “mean cytoplasmic OPP incorporation” value rises from 93 to 107.

Compared with CCN(CC)CCCC(C)Nc1ccnc2cc(Cl)ccc12 (stereo not drawn) [Chloroquine diphosphate], CCN(CC)CCNC(=O)c1c(C)[nH]c(/C=C2\C(=O)Nc3ccc(Cl)cc32)c1C is higher in “mean cytoplasmic OPP incorporation” value: 105 for the first, 124 for the second.

Compared with O=C(CCCCCCC(=O)NO)NO [Suberoyl bis-hydroxamic acid], CCCCC[C@H](O)/C=C/C=C\CCCCCCCC(=O)O [13(S)-Hydroxy-9Z,11E-octadecadienoic acid] is higher in “mean cytoplasmic OPP incorporation” value: 88.4 for the first, 99.3 for the second.

Compared with C[C@H](CCC(=O)NCC(=O)O)[C@H]1CC[C@H]2[C@@H]3CC[C@@H]4C[C@H](O)CC[C@]4(C)[C@H]3C[C@H](O)[C@]12C [Glycodeoxycholic acid], C[C@H](CC[C@@H]1OC1(C)C)[C@H]1CC[C@H]2[C@@H]3CC=C4C[C@@H](O)CC[C@]4(C)[C@H]3CC[C@]12C [24(S),25-Epoxycholesterol] is higher in “mean cytoplasmic OPP incorporation” value: 102 for the first, 112 for the second.

Compared with CCC(=O)N1CCN(c2ccc(-n3c(=O)ccc4cnc5ccc(-c6cnc7ccccc7c6)cc5c43)cc2C(F)(F)F)CC1 [Torin 1], CN1CCCN(C(=O)c2cccc(-c3ccc(/C=C4/C(=O)Nc5ccc(Cl)cc54)o3)c2)CC1 is lower in “mean cytoplasmic OPP incorporation” value: 73 for the first, 55.4 for the second.

First: Cc1nnc(-c2ccc3occ(-c4ccc([S+](C)[O-])cc4)c3c2)o1 (stereo not drawn)
Second: Nc1nc(Nc2ccc(S(N)(=O)=O)cc2)nn1C(=O)c1c(F)cccc1F
The “mean cytoplasmic OPP incorporation” value of the first is higher: 105 for the first, 50.1 for the second.

Compared with CC(/C=C/C(=O)NO)=C\[C@@H](C)C(=O)c1ccc(N(C)C)cc1 [Trichostatin A], Cc1cc(C(=O)O)sc1C(N)C(=O)O (stereo not drawn) is higher in “mean cytoplasmic OPP incorporation” value: 66.2 ± 33 for the first, 104 for the second.

First: Cc1[nH]c(/C=C2\C(=O)Nc3ccc(S(=O)(=O)N(C)c4cccc(Cl)c4)cc32)c(C)c1C(=O)N1CCN(C)CC1
Second: CCN(C(=O)CO)[C@H]1CN(/C(=N\C#N)Nc2cccc(OC(F)F)c2)N=C1c1ccc(Cl)c(Cl)c1
The “mean cytoplasmic OPP incorporation” value of the first is lower: 88.9 for the first, 107 for the second.

Compared with NCCCCCc1c[nH]cn1 [Impentamine dihydrobromide], NC(N)=NCCC[C@H](NC(=O)[C@@H]1CCCN1C(=O)[C@H](N)Cc1ccccc1)C(=O)CCl is higher in “mean cytoplasmic OPP incorporation” value: 99.3 for the first, 99.7 for the second.

First: COC(=O)[C@@H](N)CSC/C=C(\C)CC/C=C(\C)CCC=C(C)C [S-Farnesyl-L-cysteine methyl ester]
Second: CC[C@H](C)[C@H](N)C1=N[C@H](C(=O)N[C@@H](CC(C)C)C(=O)N[C@H](CCC(=O)[O-])C(=O)N[C@H](C(=O)N[C@H]2CCCCNC(=O)[C@H](CC(N)=O)NC(=O)[C@@H](CC(=O)[O-])NC(=O)[C@H](Cc3cnc[nH]3)NC(=O)[C@@H](Cc3ccccc3)NC(=O)[C@H]([C@@H](C)CC)NC(=O)[C@@H](CCCN)NC2=O)[C@@H](C)CC)CS1.[Zn+2] [Bacitracin zinc]
The “mean cytoplasmic OPP incorporation” value of the first is lower: 95.9 for the first, 107 for the second.

With Cc1cc(I)ccc1Nc1c(C(=O)NOCC2CC2)cc(F)c(F)c1F the “mean cytoplasmic OPP incorporation” value was 97.5.

CC(C)C[C@@H](C=O)NC(=O)[C@H](CC(C)C)NC(=O)[C@H](CC(C)C)NC(=O)OCc1ccccc1 was tested, and the “mean cytoplasmic OPP incorporation” value was 91.4 and 56.1.
